An excerpt weighted towards active compounds, which were near 1.1% of everything screened.
VLA-4 inh = inhibition in a human VLA-4 binding assay | 330,000 tested, 0.2% active | P13612 | inhibition, % (about 7 µM as worked out from the volumes in the protocol) | VLA-4 expressing cells, ligand binding flow cytometry; in the data active = inhibition above about 50%
Target sequence (P13612 whole entry, looked up): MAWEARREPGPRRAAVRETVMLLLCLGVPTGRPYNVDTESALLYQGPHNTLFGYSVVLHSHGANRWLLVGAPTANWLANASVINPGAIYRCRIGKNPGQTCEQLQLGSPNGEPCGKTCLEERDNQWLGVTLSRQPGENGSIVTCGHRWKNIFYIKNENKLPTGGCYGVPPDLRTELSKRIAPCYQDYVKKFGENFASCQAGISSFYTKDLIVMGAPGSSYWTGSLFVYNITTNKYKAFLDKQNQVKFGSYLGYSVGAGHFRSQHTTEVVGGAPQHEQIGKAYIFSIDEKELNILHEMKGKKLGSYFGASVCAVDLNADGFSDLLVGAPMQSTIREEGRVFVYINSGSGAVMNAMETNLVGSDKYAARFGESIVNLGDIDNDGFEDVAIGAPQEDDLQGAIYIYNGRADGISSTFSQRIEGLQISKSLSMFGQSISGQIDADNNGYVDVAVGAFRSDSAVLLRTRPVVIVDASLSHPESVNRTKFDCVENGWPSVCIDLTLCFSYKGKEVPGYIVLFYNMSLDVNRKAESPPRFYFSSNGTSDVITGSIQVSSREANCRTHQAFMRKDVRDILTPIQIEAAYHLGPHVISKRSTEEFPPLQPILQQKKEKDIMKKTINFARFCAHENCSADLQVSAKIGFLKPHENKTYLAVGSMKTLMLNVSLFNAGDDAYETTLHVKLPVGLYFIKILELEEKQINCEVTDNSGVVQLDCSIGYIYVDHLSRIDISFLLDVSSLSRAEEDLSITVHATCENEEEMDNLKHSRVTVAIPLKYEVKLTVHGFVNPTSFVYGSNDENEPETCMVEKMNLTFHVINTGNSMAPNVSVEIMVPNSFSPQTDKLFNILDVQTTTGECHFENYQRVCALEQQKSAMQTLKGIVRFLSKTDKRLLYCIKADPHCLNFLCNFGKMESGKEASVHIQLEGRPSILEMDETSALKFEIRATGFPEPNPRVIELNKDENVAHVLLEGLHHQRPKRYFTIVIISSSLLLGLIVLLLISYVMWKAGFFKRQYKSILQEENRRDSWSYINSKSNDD
CIT2 TOR yeast = modulators of TOR pathway CIT2-GFP in S. cerevisiae | 320,000 tested, 0.065% active | S. cerevisiae CIT2-GFP strain, flow cytometry, 3 h; 100 means same as DMSO wells | GFP response vs DMSO, % at 10 µM;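 active = GFP response relative to DMSO above a set limit, near the screen mean plus 3 SD, cut at about 150% in these data; inconclusive = Fewer than 70 cells measured for a yeast strain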;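 note: ratio of well median GFP fluorescence to mean of DMSO wells on the plate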
LAP4 TOR yeast = yeast TOR pathway LAP4-GFP modulation | 320,000 tested, 0.34% active | GFP response vs DMSO, % at 10 µM | S. cerevisiae LAP4-GFP multiplex, flow cytometry GFP, 3 h; median GFP as percent of DMSO wells | AID 2023;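 active = GFP response vs DMSO above a set limit, about the screen mean plus 3 SD, cut at about 150% in these data; inconclusive = under 70 cell events counted for the yeast strain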
AGP1 TOR yeast = yeast TOR pathway AGP1-GFP modulation. 320,000 tested, 0.02% active. AID 2066. GFP response vs DMSO, % at 10 µM. S. cerevisiae AGP1-GFP multiplex flow cytometry, 3 h; GFP as percent of DMSO wells;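 active = GFP response relative to DMSO above a set limit, near screen average plus 3 SD, cut at about 150% in these data; inconclusive = fewer than 70 cells counted for the yeast strain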;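 note: median GFP channel fluorescence of the gated AGP1 strain per well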
MEP2-GFP yeast = alters MEP2-GFP fluorescence in TOR pathway yeast screen | S. cerevisiae MEP2-GFP strain, flow cytometry GFP, 3 h; 100% = DMSO control level | GFP response vs DMSO, % at 10 µM | 330,000 tested, 0.51% active | AID 2016;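 active = GFP response versus DMSO above a set limit, roughly screen mean plus 3 SD, cut at about 180% in these data; inconclusive = fewer than 70 cells counted for a yeast strain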;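 note: median GFP fluorescence of the barcode-gated MEP2-GFP cells per well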
RPL19A TOR yeast = yeast TOR pathway RPL19A-GFP modulation; 330,000 tested, 0.3% active; percent response vs DMSO, % at 10 µM; S. cerevisiae RPL19A-GFP strain, flow cytometry, 3 h; stronger effect = lower value;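 active = percent response vs DMSO below 50%; inconclusive = fewer than 70 events counted for the yeast strain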;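 note: median channel GFP fluorescence of the barcoded RPL19A-GFP strain; lower means less RPL19A-GFP as with rapamycin TOR inhibition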
Numbers stand for hits; – = inactive; ? = inconclusive; · = not tested or not shown; [ ] = remark or other dose.

SMILES	VLA-4 inh	CIT2 TOR yeast	LAP4 TOR yeast	AGP1 TOR yeast	MEP2-GFP yeast	RPL19A TOR yeast
NC(=O)c1ccccc1OCC(=O)NS(=O)(=O)c1ccc(Cl)cc1	–	–	–	–	–	–
CCNC(=S)/N=C(\N)Nc1nc(C)c2cc(C)ccc2n1	–	?	–	–	–	45.8[may fluoresce violet]
Cn1c(C(=O)O)cc2c(=O)n3ccccc3nc21	–	–	–	–	208.9	48.9
CCOC(=O)C1CCCN(CC(=O)N(C)c2c(N)n(Cc3ccccc3)c(=O)[nH]c2=O)C1 (stereo not drawn)	–	–	–	–	–	–
CC[C@@]1(C(=O)OC)N[C@H](CN(C)S(=O)(=O)c2ccc(OC(F)(F)F)cc2)[C@@H]2C(=O)N(C)C(=O)[C@@H]21	–	–	–	–	–	–
Cc1ccc(OCC(=O)N/N=C\c2cccn2C)c([N+](=O)[O-])c1	–	–	–	–	–	–
CNC(=O)CSc1nnc(-c2cccc(S(=O)(=O)N3CCOCC3)c2)n1-c1ccc(F)cc1	–	–	–	–	–	–
O=C(NN1C(=O)/C(=C\c2ccc(O)c([N+](=O)[O-])c2)SC1=S)c1ccccc1Cl	–	–	154	–	175	–
COc1ccccc1C(=O)Nc1nnc(SCC(=O)NC2CCCC2)s1	–	–	–	–	–	–
CC(C)(Oc1ccc(Cl)cc1)C(=O)NCc1ccc(S(N)(=O)=O)cc1	–	?	–	–	244[may fluoresce violet]	–
O=C(c1cccc2nc3ccccc3nc12)N1CCOCC1	–	–	–	–	–	–
C/C(=N\NC(=O)c1cccc(S(=O)(=O)N2CCOCC2)c1)c1ccc(O)cc1	–	–	–	–	–	–
CC(C)(O)CNC(=O)Nc1ccc(Cl)c(Cl)c1	–	?	–	?	–	29.9[may fluoresce violet]
O=C(NCC1COCCO1)c1cc(COc2c(F)cccc2F)on1 (stereo not drawn)	–	·	–	–	–	–
Cc1ccc2c(COC(=O)c3n[nH]c4ccccc34)cc(=O)oc2c1	–	–	–	–	–	–
CCC(=O)N/C(N)=N/c1nc2ccccc2o1	–	–	176.1	–	–	–
O=C(CCC(=O)Nc1ccccc1)N/N=C/c1cccnc1	–	–	–	–	–	–
CC(C)CCN(C(=O)CCSc1ccc(F)cc1)c1c(N)n(Cc2ccccc2)c(=O)[nH]c1=O	–	–	–	–	–	–
Cc1ccc2c(CN3CCN(Cc4ccc5c(c4)OCO5)CC3)cc(=O)oc2c1C	–	–	–	–	–	–
O=[N+]([O-])c1ccc(N2CCN(Cc3ccccc3)CC2)c(S(=O)(=O)N2CCOCC2)c1	–	?	–	–	235[may fluoresce violet]	·
N#Cc1c(Cl)c(Cl)c2nnc(-c3ccc(Br)cc3)n2c1Cl	–	–	190.6	–	–	–
S=c1nc[nH]c2c1[nH]c1ccccc12	–	–	–	–	–	–
CCn1c(=O)cc(OCC(=O)NCc2cccnc2)c2ccccc21	–	?	–	?	240.2[may fluoresce violet]	18.4[may fluoresce violet]
O=C(c1nc2nc(-c3ccccc3)cc(C(F)(F)F)n2n1)N1CCOCC1	–	?	–	·	548.4[may fluoresce violet]	49.3[may fluoresce violet]
O=C(OCc1cc(Cl)ccc1OC(F)F)c1ccc([N+](=O)[O-])o1	–	–	156.9	–	–	–
SMILES	VLA-4 inh	CIT2 TOR yeast	LAP4 TOR yeast	AGP1 TOR yeast	MEP2-GFP yeast	RPL19A TOR yeast
O=C(O)c1ccc(N/N=C/c2ccc(-c3ccc(Cl)cc3Cl)o2)cc1	–	–	–	–	–	–
CC(OC(=O)c1ccc([N+](=O)[O-])s1)C(=O)NC1CCCCC1C (stereo not drawn)	–	–	–	–	–	–
COC(=O)[C@]1(C)N[C@H](CN(C)C(=O)Nc2ccc(C(F)(F)F)cc2)[C@@H]2C(=O)N(C)C(=O)[C@@H]21	–	–	–	–	–	–
Cc1c(/C=N/Nc2ccc(C(=O)O)cc2)c2ccccc2n1C	–	–	159.3	–	–	–
COc1ccc(S(=O)(=O)Nc2cccc3c2O[C@H](CN(C)C(=O)Nc2ccc4c(c2)OCO4)[C@@H](C)CN([C@H](C)CO)C3=O)cc1	–	·	·	·	·	·
Cc1ccc(NC(=O)OCc2cccs2)cc1	56.7	–	–	–	–	–
CCn1c(=S)sc2c(=O)[nH]c(C)nc21	–	?	–	?	298.0[may fluoresce violet]	40.2[may fluoresce violet]
CCc1nc2ccc(C(=O)N3CCN(c4ccc([N+](=O)[O-])cc4)CC3)cc2nc1CC	–	?	–	?	–	24.1[may fluoresce violet]
COc1ccc2c(-c3cnc(N4CCOCC4)nc3)c(-c3ccc(S(C)(=O)=O)cc3)sc2c1	–	–	–	–	–	–
Cc1ccc(CN2CCSc3sccc3C2=O)cc1	–	–	201.8	–	–	–
CC(=O)Oc1ccc(/C=C(\NC(=O)c2ccco2)C(=O)Nc2ccc(C(C)=O)cc2)cc1	–	?	–	–	532.3[may fluoresce violet]	–
COc1ccccc1NC(=S)N1CCC(NC(=O)c2ccco2)CC1	–	?	–	?	?	23.9[may fluoresce violet]
C[C@H](NC(=O)Nc1cccc(C(F)(F)F)c1)C(=O)O	–	?	–	–	345.9[may fluoresce violet]	–
O=C(Cn1c(=O)c2cccn2c2ccccc21)NCCc1ccc(Cl)cc1	–	?	–	–	184.1[may fluoresce violet]	41.5[may fluoresce violet]
COc1ccc(C(=O)NC2CCN(C(=O)NCc3ccccc3)CC2)cc1	–	–	–	–	–	–
Cc1cc(=O)oc2c(CN3CCCCC3)c(O)c(Cl)cc12	–	–	–	–	–	–
NC(=O)c1cc(S(=O)(=O)NCCc2ccc(S(N)(=O)=O)cc2)cs1	–	–	–	–	–	–
Cc1ccc2nc3c(cc(C(=O)NCCCn4ccnc4)n3C)c(=O)n2c1	–	·	–	–	371.0[may fluoresce violet]	39.4[may fluoresce violet]
CC1=C(C#N)c2nc(N)c(C#N)c(C)c2/C1=C\c1ccc(C)cc1	–	–	175.5	–	–	–
CC(=O)C(=[N+]=[N-])C(=O)NCc1ccccc1	–	?	–	–	209[may fluoresce violet]	–
CCOC(=O)c1c(N2C(=O)C3C4C=CC(O4)C3C2=O)sc2c1CCCC2 (stereo not drawn)	–	–	173.3	–	–	–
COc1ccc(OC)c(C(=O)c2nc3c(n2O)CCCCC3)c1	–	?	–	–	823[may fluoresce violet]	20[may fluoresce violet]
Clc1ccc(C2=NNC(=NCc3ccccc3)SC2)cc1	–	–	–	–	222.1	–
Cc1cc(OCC(=O)Nc2ccc(S(=O)(=O)N3CCN(C)CC3)cc2)ccc1Br	–	–	157	–	–	–
CCn1c(-c2c[nH]c3ccccc23)n[nH]c1=S	–	?	–	–	185[may fluoresce violet]	–
Cc1ccc(-c2csc3ncn(Cc4ccc(C(=O)O)cc4)c(=O)c23)cc1C	–	–	–	–	230	–
COc1ccc(C(CNc2ccc(C(F)(F)F)cn2)N(C)C)cc1OC (stereo not drawn)	–	–	–	–	–	–
CCc1nnc(NC(=O)c2ccc(S(=O)(=O)N3CCCC(C)C3)cc2)o1 (stereo not drawn)	–	–	150.5	–	–	–
